Test results: PubChem BioAssay AID493240 (Broad Institute, 2011)
The campaign covered roughly 1,300 compounds. About 270 (21%) were called active. The rule behind the calls is not given here. Only a sample is shown. Entries with a potency or affinity are not part of this list.

Test: SK-MEL-5 parental cell viability loss, dose response, orthogonal assay for MITF inhibitor project, CellTiter-Glo, cherry-picked, set 3 (AID 493240)
Conditions: SK-MEL-5 viability, ATP luminescence (CellTiter-Glo), 24 h; series mostly up to 35 µM

With `COc1ccc(C(=O)CN2Cc3ccccc3C2=N)cc1` as the compound, how does the outcome read?
Its outcome is “inactive”.

Which outcome does the source give for `O=C1CN(c2ccccc2)C(=S)N1C(=O)c1ccc(Br)cc1` here?
Its outcome is “inactive”.

Which outcome does the source give for `O=C(COC(=O)CCN1C(=O)/C(=C\C=C\c2ccccc2)SC1=S)Nc1cc(F)ccc1F` here?
Its outcome is “inactive”.

For `COc1cc(C(=O)Oc2c(CN3CCOCC3)cc(Cl)c3cccnc23)cc(OC)c1OC`, which outcome is on record?
The outcome was “inactive”.

For `C/C(=N\NC(=O)COc1ccccc1-c1ccccc1)c1ccccn1`, which outcome is on record?
The outcome was “inactive”.

For `CCOC(=O)COc1ccc2ccccc2c1/C=C/[N+](=O)[O-]`, which outcome is on record?
Its outcome is “inactive”.

With `O=C(/C=C/c1ccc([N+](=O)[O-])s1)N1CCCCC1` as the compound, how does the outcome read?
Its outcome is “inactive”.

For `O=C(Nc1ccc(Cl)cc1)N1CC=CCC1`, which outcome is on record?
The outcome was “inactive”.

Which outcome does the source give for `NC(=O)c1c(NC(=O)c2cccnc2)sc2c1CCCCC2` here?
Its outcome is “inactive”.

With `O=C(N/N=C/c1cc([N+](=O)[O-])ccc1N1CCNCC1)c1ccc([N+](=O)[O-])cc1` as the compound, how does the outcome read?
The outcome was “inactive”.

With `OCC1CCCC(n2cnc3c(=S)nc[nH]c32)O1` (stereo not given) as the compound, how does the outcome read?
The outcome was “inactive”.

With `CN(C)CCNC(=O)COc1ccc(C23CC4CC(CC(C4)C2)C3)cc1` as the compound, how does the outcome read?
Its outcome is “inactive”.

With `O=C(CSc1ccc(Cl)cc1)NC1CCCC1` as the compound, how does the outcome read?
Its outcome is “inactive”.

Which outcome does the source give for `N#CC1=C(c2ccccc2)/C(=C/c2ccccc2)OC1=O` here?
The outcome was “inactive”.

Which outcome does the source give for `Cc1cc(C=C2C(=O)c3ccccc3C2=O)c(C)n1-c1ccccc1` here?
The outcome was “inactive”.

For `Cc1ccccc1-n1ncc2c([N+](=O)[O-])cc([N+](=O)[O-])cc21`, which outcome is on record?
Its outcome is “inactive”.

Which outcome does the source give for `Cc1cc2oc(=O)cc(C)c2cc1NC(=O)CCC(=O)O` here?
The outcome was “inactive”.

For `Cn1c(SC2=CS(=O)(=O)c3ccccc32)nc2ccccc21`, which outcome is on record?
Its outcome is “inactive”.

For `COc1ccc(C(=O)NC(=O)Nc2cc(C)ccn2)cc1`, which outcome is on record?
Its outcome is “inactive”.

Which outcome does the source give for `Cc1cnn(C(=S)NCCc2ccccc2)c1` here?
The outcome was “inactive”.

Which outcome does the source give for `Cc1cc(NCCCn2ccnc2)n2ncc(-c3ccccc3)c2n1` here?
Its outcome is “inactive”.

Which outcome does the source give for `CC(=O)c1ccc(N/C=C/C(=O)c2ccc(Br)cc2)cc1` here?
The outcome was “inactive”.

For `COc1ccc(C(=O)N/N=C/c2cc(Br)ccc2O)cc1OC`, which outcome is on record?
The outcome was “inactive”.

For `CCOc1cc(/C=C(/C#N)c2ccc(Cl)cc2)cc(Cl)c1OCC(=O)O`, which outcome is on record?
The outcome was “inactive”.

For `O=[N+]([O-])c1ccc(N/N=C/C=C/c2ccco2)cc1`, which outcome is on record?
The outcome was “inactive”.

Which outcome does the source give for `CCC(=O)N1CCN(c2ccc(NC(=O)c3ccc([N+](=O)[O-])o3)cc2)CC1` here?
Its outcome is “inactive”.

Which outcome does the source give for `O=C(Nc1ccc(N2CCN(C(=O)c3ccc(Cl)cc3)CC2)cc1)c1ccc([N+](=O)[O-])o1` here?
The outcome was “inactive”.

With `CS(=O)(=O)N1CCN(c2ccc(NC(=O)c3ccc([N+](=O)[O-])o3)cc2)CC1` as the compound, how does the outcome read?
The outcome was “inactive”.

For `Cc1ccccc1C(=O)N1CCN(c2ccc(NC(=O)c3ccc([N+](=O)[O-])o3)cc2)CC1`, which outcome is on record?
The outcome was “inactive”.

With `CC(C)(C)c1ccc(C(=O)Nc2ccc(CC(=O)O)cc2)o1` as the compound, how does the outcome read?
Its outcome is “inactive”.
